{
  "source": "PubChem BioAssay (EPA / NIEHS)",
  "key": {"TTR (gene 7276)": {"tested_on": "TTR (gene 7276)", "assay": "CCTE_GLTED_hTTR_0.125uM: CCTE's human Transthyretin (hTTR) Inhibition Assay, with 0.125uM TTR, Great Lakes Toxicology and Ecology Division (GLTED) Lab (AID 2284431);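 also: hits lower the fluorescence signal relative to DMSO baseline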", "summary_of_the_method": "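TTR 0.125uM + test chemical, 2 h; ANSA probe displacement; ex 380/em 475 fluorescence; signal loss vs DMSO control.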"}, "[1]": {"assay": "CCTE_Padilla_ZF_Score.Swim_bladder: CCTE's 144 Hour Post-fertilization zebrafish Assay Score for Swim Bladder Malformation, Padilla Lab (AID 2284408)", "summary_of_the_method": "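Wild-type zebrafish embryos, one per well in 10% Hanks', dosed at 6–8 hpf, sealed, reared at 26C and rinsed at 5 dpf. Blinded assessors scored uninflated swim bladder by stereomicroscopy at 6 dpf, relative to DMSO.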"}, "[2]": {"assay": "CCTE_Padilla_ZF_Score.Position: CCTE's 144 Hour Post-fertilization zebrafish Assay Score for Position, Padilla Lab (AID 2284409)", "summary_of_the_method": "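Wild-type zebrafish embryos (with chorions) exposed singly from 6–8 hpf in sealed wells of Hanks' solution at 26C, rinsed at 5 dpf. At 6 dpf, blinded assessors scored abnormal water-column position by brightfield stereomicroscopy, relative to DMSO.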"}, "[3]": {"assay": "CCTE_Padilla_ZF_Score.Living: CCTE's 144 Hour Post-fertilization zebrafish Assay Score for Viability, Padilla Lab (AID 2284410);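 also: larval death at 6 dpf judged by absent heartbeat or coagulation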", "summary_of_the_method": "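Wild-type zebrafish embryos were exposed singly from 6–8 hpf in sealed wells of Hanks' solution at 26C, then rinsed at 5 dpf. At 6 dpf, blinded assessors scored mortality (no heartbeat or coagulation) by stereomicroscopy, fitted against DMSO.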"}, "[4]": {"assay": "CCTE_Padilla_ZF_Score.General: CCTE's 144 Hour Post-fertilization zebrafish Assay Score for General Malformation, Padilla Lab (AID 2284411)", "summary_of_the_method": "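Wild-type zebrafish embryos were plated singly at 6-8 hpf in 10% Hanks' and exposed in sealed wells at 26C until rinsed on 5 dpf. At 6 dpf two blinded assessors scored mortality, hatching and malformations by stereomicroscopy; gain-of-signal versus DMSO.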"}, "[5]": {"assay": "CCTE_Padilla_ZF_Score.Tail: CCTE's 144 Hour Post-fertilization zebrafish Assay Score for Tail Malformation, Padilla Lab (AID 2284414)", "summary_of_the_method": "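Wild-type zebrafish embryos, one per well in 200 uL 10% Hanks', dosed at 6-8 hpf, sealed, and kept at 26 C on a 14:10 h light cycle. Chemical was rinsed out at 5 dpf. Blinded brightfield scoring of tail defects followed at 6 dpf.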"}, "[6]": {"assay": "CCTE_Padilla_ZF_Score.Blood_pooling: CCTE's 144 Hour Post-fertilization zebrafish Assay Score for Blood Pooling, Padilla Lab (AID 2284415)", "summary_of_the_method": "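Wild-type outbred zebrafish embryos, one per well in 10% Hanks', exposed from 6–8 hpf in sealed plates at 26C on 14:10 h light:dark, rinsed at 5 dpf. Blinded stereomicroscope scoring of blood pooling at 6 dpf; gain-of-signal versus DMSO.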"}, "[7]": {"assay": "CCTE_Padilla_ZF_Score.Any: CCTE's 144 Hour Post-fertilization zebrafish Assay Score for Any Mortality or Malformation, Padilla Lab (AID 2284416)", "summary_of_the_method": "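Wild-type zebrafish embryos with chorions, one per well in 10% Hanks' from 6–8 hpf, dosed in sealed plates at 26 C, 14:10 h light:dark; rinsed at 5 dpf; blinded scoring at 6 dpf for death or malformation, versus DMSO.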"}},
  "note": "Several values for one entry are separate records, joined by “and”; a condition that tells them apart may be missing. Equal values may be shown once. The source holds several records for some structures; these can differ, active in one and inactive in another. Activity calls are given as the source filed them. The calls were made as follows: active = hit-call score of the fitted dose curve at least 0.9, where 1 is the maximum; inactive = score below 0.9.",
  "data": [
    {"smiles": "O=C(O)c1ccccc1C(c1ccc(O)cc1)c1ccc(O)cc1", "values": [
      {"measurement": "AC50", "setting": "TTR (gene 7276)", "value": "3040 nM (active)"}
    ]},
    {"smiles": "OCCC(F)(F)C(F)(F)C(F)(F)C(F)(F)C(F)(F)C(F)(F)C(F)(F)C(F)(F)F", "values": [
      {"measurement": "outcome", "setting": "[1]", "value": "inactive"},
      {"measurement": "outcome", "setting": "[2]", "value": "inactive"},
      {"measurement": "AC50", "setting": "[3]", "value": "78300 nM (active)"},
      {"measurement": "AC50", "setting": "[4]", "value": "88.8 µM (active)"},
      {"measurement": "outcome", "setting": "[5]", "value": "inactive"},
      {"measurement": "outcome", "setting": "[6]", "value": "inactive"},
      {"measurement": "outcome", "setting": "[7]", "value": "inactive"}
    ]},
    {"smiles": "FC(F)(I)C(F)(F)C(F)(F)C(F)(F)C(F)(F)C(F)(F)I", "values": [
      {"measurement": "AC50", "setting": "[1]", "value": "10.9 µM (active) and 8.3 µM (active)"},
      {"measurement": "AC50", "setting": "[2]", "value": "28 µM (active) and 4 µM (active)"},
      {"measurement": "AC50", "setting": "[3]", "value": "88800 nM (active)"},
      {"measurement": "outcome", "setting": "[3]", "value": "inactive"},
      {"measurement": "AC50", "setting": "[4]", "value": "15.6 µM (active) and 5.69 µM (active)"},
      {"measurement": "outcome", "setting": "[5]", "value": "inactive"},
      {"measurement": "AC50", "setting": "[6]", "value": "28.6 µM (active) and 3 µM (active)"},
      {"measurement": "AC50", "setting": "[7]", "value": "10 µM (active) and 3.34 µM (active)"}
    ]},
    {"smiles": "CCCCCCCCC(=O)O", "values": [
      {"measurement": "AC50", "setting": "TTR (gene 7276)", "value": "12400 nM (active)"}
    ]},
    {"smiles": "NC(=O)N(O)[C@@H]1C=C[C@H](Oc2cccc(Oc3ccc(F)cc3)c2)C1", "values": [
      {"measurement": "AC50", "setting": "TTR (gene 7276)", "value": "439 nM (active)"}
    ]},
    {"smiles": "NC(=O)N1C(=O)C(C(=O)c2cc(Cl)cs2)c2cc(F)c(Cl)cc21", "note": "(stereo unspecified)", "values": [
      {"measurement": "AC50", "setting": "TTR (gene 7276)", "value": "48.1 nM (active)"}
    ]},
    {"smiles": "CCc1ccc(CCOc2ccc(CC3SC(=O)NC3=O)cc2)nc1", "note": "(stereo unspecified)", "values": [
      {"measurement": "AC50", "setting": "TTR (gene 7276)", "value": "392 nM (active)"}
    ]},
    {"smiles": "C=C(C)C(=O)OCCC(F)(F)C(F)(F)C(F)(F)C(F)(F)C(F)(F)C(F)(F)F", "values": [
      {"measurement": "outcome", "setting": "[1]", "value": "inactive"},
      {"measurement": "outcome", "setting": "[2]", "value": "inactive"},
      {"measurement": "outcome", "setting": "[3]", "value": "inactive"},
      {"measurement": "outcome", "setting": "[4]", "value": "inactive"},
      {"measurement": "outcome", "setting": "[5]", "value": "inactive"},
      {"measurement": "outcome", "setting": "[6]", "value": "inactive"},
      {"measurement": "outcome", "setting": "[7]", "value": "inactive"}
    ]},
    {"smiles": "CC[C@H](c1ccc(O)cc1)[C@@H](CC)c1ccc(O)cc1", "values": [
      {"measurement": "AC50", "setting": "TTR (gene 7276)", "value": "132 nM (active)"}
    ]},
    {"smiles": "O=C(O)Cc1cc(I)c(Oc2cc(I)c(O)c(I)c2)c(I)c1", "values": [
      {"measurement": "AC50", "setting": "TTR (gene 7276)", "value": "10.4 nM (active)"}
    ]},
    {"smiles": "NCC(F)(F)C(F)(F)C(F)(F)C(F)(F)C(F)(F)C(F)(F)C(F)(F)F", "values": [
      {"measurement": "outcome", "setting": "[1]", "value": "inactive"},
      {"measurement": "outcome", "setting": "[2]", "value": "inactive"},
      {"measurement": "outcome", "setting": "[3]", "value": "inactive"},
      {"measurement": "outcome", "setting": "[4]", "value": "inactive"},
      {"measurement": "outcome", "setting": "[5]", "value": "inactive"},
      {"measurement": "outcome", "setting": "[6]", "value": "inactive"},
      {"measurement": "outcome", "setting": "[7]", "value": "inactive"}
    ]}
  ]
}
